The sample as a whole holds a higher share of hits than the screen did.
RmlCD inh mix: mixture blocks RmlC and RmlD coupled enzyme activity; RmlC/RmlD coupled enzyme inhibition, 384-well mixture HTS; inhibition, % at 5.5 µM; 110,000 tested, 0.39% active; in the data active = inhibition above about 30%, passing the limit was not always enough
RT RNaseH block: inhibitors of HIV-1 reverse transcriptase RNase H; 65,000 tested, 1.9% active; P04585; RT-RNase H RNA/DNA duplex cleavage, fluorescence; inhibition, % at 10 µM; in the data active = inhibition above about 50%
* = called active by the depositor; · = no result shown.

SMILES	RmlCD inh mix	RT RNaseH block
Cc1cccc(NC(=O)c2sc3nc(-c4ccccc4)cn3c2C)n1	-21.4	9.0
COC(=O)/C=c1\sc2ncnn2c1=O	16.1	55.7*
COc1ccc(CN(Cc2cc3cc4c(cc3[nH]c2=O)OCO4)C(=O)NC2CCCCC2)cc1	3.0	0.3
CCC(=O)Nc1sccc1C(=O)OC	9.0	-10.9
C=CCOC(=O)c1sc(N2C(=O)c3oc4ccccc4c(=O)c3C2c2ccco2)nc1C (stereo not given)	·	36.2
O=C(Nc1ccc(N2CCOCC2)cc1)Nc1ccc2nc(-c3ccco3)c(-c3ccco3)nc2c1	-9.8	67.8*
O=c1c(-c2ccc(O)cc2O)coc2cc(O)cc(O)c12	2.8	·
O=C(Nc1cccc(-c2cn3cccnc3n2)c1)c1ccco1	32.9	-0.9
C=CCn1c2ccccc2c2nnc(SCCCn3c(=O)[nH]c4ccccc43)nc21	71.4*	·
CC1=C[C@@H](C)[C@@H](c2ccccc2)OC1=O	-10.8	·
COC(=O)c1sc2ccccc2c1N	-4.5	53.7*
CC(=O)N1C2CCCCC2S[C@H]2CCCCC21 (stereo not given in full)	15.7	-5.1
COc1ccc(N2CCn3c2nc2c3c(=O)n(CCCc3ccccc3)c(=O)n2C)c(OC)c1	9.1	-9.7
CCOC(=O)N1CCN(C(=O)c2ccc(N(Cc3ccccc3)S(C)(=O)=O)cc2)CC1	4.0	·
Cc1cc(C)c2c(n1)nn1c(N3CCN(c4ccccc4)CC3)cc(C)nc21	-27.5	14.7
COCCNC(=O)c1cc2c(=O)n3cccc(C)c3nc2n(Cc2ccncc2)c1=N	39.6*	-10.1
N#Cc1c2c(c(=S)n(-c3ccccc3)c1N)CCCC2	·	70.1*
Cc1nnc(NC(=O)c2ccc(-c3cccc(C(F)(F)F)c3)o2)s1	1.1	57.0*
CNC(=O)COC(=O)c1cc2c(C)nn(-c3ccc(F)cc3)c2s1	16.1	·
CC(=O)N=c1sc(S(N)(=O)=O)nn1C	-15.4	67.0*
CN1CCN(C(=O)C2=C[C@H](C(C)(C)C)C[C@H](OCCCCO)O2)CC1	-10.0	·
O=S(=O)(NCc1cccnc1)c1ccccc1	-9.8	·
COCCNC(=O)c1onc(CSc2ccncc2)c1C(=O)NCCOC	-13.9	·
Cc1nnc2sc(-c3ccncc3)nn12	30.5	-6.9
CCOC(=O)c1cc(-c2nnc(-c3ccc(Cl)cc3)o2)c(C)nc1C	-5.7	9.8
SMILES	RmlCD inh mix	RT RNaseH block
CCOC(=O)c1cc2sc(C)cc2n1CC(=O)Nc1cccc(C)c1C	6.7	-3.5
CCC1CCc2c(sc(N)c2C(N)=O)C1 (stereo not given)	4.9	·
O=C(CC12CC3CC(CC(C3)C1)C2)NCC(=O)N1CCc2ccccc2C1	8.4	·
CCOC(=O)O[C@]1(C(=O)OCCl)CC[C@H]2[C@@H]3CCC4=CC(=O)C=C[C@]4(C)[C@H]3[C@@H](O)C[C@@]21C	-3.7	·
O=C(CCCn1c(=O)[nH]c2ccccc2c1=O)N1CCN(c2ccccn2)CC1	·	-10.5
O=C(Nc1ccc2nc(-c3ccc(Br)o3)[nH]c2c1)c1ccco1	6.8	54.7*
COC(=O)c1c(NC(=O)c2ccco2)sc(C(=O)Nc2ccc(F)cc2)c1C	15.5	55.8*
Cc1oc(/N=C/c2ccccc2O)c(C#N)c1C	3.1	0.2
CNC(=O)c1cc2c(=O)n3cccc(C)c3nc2n(C(C)C)c1=N	89.2*	-33.9
CCC(NS(=O)(=O)c1ccc(C)cc1)C(=O)Nc1ccc(NC(C)=O)cc1 (stereo not given)	-7.2	30.8
Cc1ccc(S(=O)(=O)N2CCC(=O)N(CCOCc3ccc(Cl)cc3)CC2)cc1	-10.1	·
CCCN(C(=S)Nc1ccccc1)C1CCS(=O)(=O)C1 (stereo not given)	-6.7	·
CCCCCc1nnc(NC(=O)C2CCCO2)s1 (stereo not given)	93.2	64.0*
CCCCc1cc(=O)oc2cc(OCc3nn[nH]n3)c(Cl)cc12	20.4	-7.6
COc1cccc2cc(C(C)=O)c(=O)oc12	6.7	-3.0
O=C1c2ccccc2CCC12N=NCC2c1ccccc1 (stereo not given)	15.4	·
COc1ccc(-c2[nH]c(-c3ccc(C)cc3)nc2SCC(=O)NCc2ccco2)cc1OC	7.2	·
CCc1nnc(NC(=O)C2Cc3ccccc3CN2S(=O)(=O)c2cccs2)s1 (stereo not given)	0.1	50.5*
O=C1C(Cl)=C(N2CCOCC2)C(=O)N1c1cccc(Cl)c1	8.1	93.0*
CC(C)n1c(SCCCc2ccccc2)nc2c1c(=O)[nH]c(=O)n2C	-1.4	56.4*
O=C(OCc1cc(Cl)ccc1OC(F)F)c1cc(S(=O)(=O)O)ccc1O	-11.6	-2.7
COCCN1Cc2cccc(C(=O)Nc3c(C)cccc3C)c2C1=O	-21.4	58.1*
OCCSc1nc(-c2cccnc2)nc2ccccc12	5.1	-42.2

Screens (PubChem BioAssay)
